Results: PubChem BioAssay AID488984 (The Scripps Research Institute Molecular Screening Center, 2010)
A number with no mark means an inactive call. Calls of active or inactive are those of the source. Cut-off read from the data, not from the text of the source: active = inhibition above about 55%; inactive = the rest.

These compounds were tested on SARS coronavirus 3C-like protease (3CLpro, nsp5) (assay: blockers of SARS 3CLpro activity – biochemical, fluorescence, set 2, late-stage follow-up (AID 488984)). Settings: recombinant 3CLpro, fluorogenic peptide cleavage; at 100 µM; active compounds read high.
In the case of `CC(C)(C)NC(=O)C(c1ccsc1)N(C(=O)Cn1nnc2ccccc21)c1ccc(NS(C)(=O)=O)cc1` (stereo not given), the inhibition is reported as 89.5% (active).
`CC(C)(C)NC(=O)C(c1cccnc1)N(C(=O)Cc1cccnc1)C1CC1` (stereo not given) showed an inhibition of 7.01%.
`CC(C)(C)NC(=O)C(c1ccsc1)N(C(=O)c1ccc(C#N)cc1)c1ccc(F)cc1` (stereo not given) gave an inhibition of 17.4%.
With `CC(C)(C)NC(=O)C(c1cccnc1)N(C(=O)c1ccc(C(F)(F)F)nc1)c1ccc(F)cc1` (stereo not given) the inhibition was 10.5%.
With `CCC(=O)Nc1ccc(N(C(=O)Cn2c(C)nc3ccccc32)C(C(=O)NC(C)(C)C)c2ccsc2)cc1` (stereo not given) the inhibition was 0.52%.
For `CC(=O)Nc1ccc(N(C(=O)Cn2cnc3ccccc32)C(C(=O)NC(C)(C)C)c2ccsc2)cc1` (stereo not given), the inhibition was 2.63%.
With `CC(C)(C)NC(=O)C(c1cccnc1)N(C(=O)Cc1c[nH]c2ccccc12)c1ccc(C(C)(C)C)cc1` (stereo not given) the inhibition was 30.6%.
`CC(C)(C)NC(=O)C(c1ccsc1)N(C(=O)c1n[nH]c2ccccc12)c1ccc(C(C)(C)C)cc1` (stereo not given) gave an inhibition of 17.9%.
For `CC(C)c1ccc(N(C(=O)Cc2c[nH]c3ccccc23)C(C(=O)NC(C)(C)C)c2cccnc2)cc1` (stereo not given), the inhibition was 3.78%.
With `CC(C)(C)NC(=O)C(c1cccnc1)N(C(=O)c1n[nH]c2ccccc12)c1ccc(C(C)(C)C)cc1` (stereo not given) the inhibition was 20.6%.
Compound `Cc1nccn1CC(=O)N(c1ccc(C(C)(C)C)cc1)C(C(=O)NC(C)(C)C)c1ccsc1` (stereo not given) has an inhibition of 0.41%.
`CC(C)(C)NC(=O)C(c1cccnc1)N(C(=O)Cc1cccnc1)c1ccc(C(C)(C)C)cc1` (stereo not given) showed an inhibition of 20.2%.
`CC(C)(C)NC(=O)C(c1cccnc1)N(C(=O)c1ccc(C#N)cc1)C1CC1` (stereo not given) gave an inhibition of -4.03%.
Compound `CC(C)(C)NC(=O)C(c1cccnc1)N(C(=O)Cc1cccnc1)c1ccc(F)cc1` (stereo not given) has an inhibition of 5.7%.
In the case of `Cc1nccn1CC(=O)N(c1ccc(N)cc1)C(C(=O)NC(C)(C)C)c1ccsc1` (stereo not given), the inhibition is reported as 6.79%.
Work on `Cc1nccn1CC(=O)N(c1ccc(NC(=O)C(C)C)cc1)C(C(=O)NC(C)(C)C)c1ccsc1` (stereo not given) yielded an inhibition of 7.94%.
`CC(C)(C)NC(=O)C(c1ccsc1)N(C(=O)Cc1c[nH]c2ccccc12)c1ccc(C(C)(C)C)cc1` (stereo not given) gave an inhibition of 26.3%.
`CC(C)c1ccc(N(C(=O)c2ccco2)C(C(=O)NC(C)(C)C)c2ccsc2)cc1` (stereo not given) showed an inhibition of 6.57%.
`CC(C)(C)NC(=O)C(c1ccsc1)N(C(=O)Cc1c[nH]c2ccccc12)C1CC1` (stereo not given) showed an inhibition of 48.4%.
`CC(C)(C)NC(=O)C(c1cccnc1)N(C(=O)Cc1cccc2ccccc12)c1ccc(C(C)(C)C)cc1` (stereo not given) showed an inhibition of 19.6%.
`CC(C)(C)NC(=O)C(c1cccnc1)N(C(=O)c1ccco1)C1CC1` (stereo not given) showed an inhibition of -1.64%.
With `CC(C)(C)NC(=O)C(c1cccnc1)N(C(=O)c1ccco1)c1ccc(F)cc1` (stereo not given) the inhibition was -4.66%.
`CC(C)(C)NC(=O)C(c1ccsc1)N(C(=O)Cc1cccc2ccccc12)c1ccc(C(C)(C)C)cc1` (stereo not given) gave an inhibition of 22.3%.
`CC(C)(C)NC(=O)C(c1cccnc1)N(C(=O)c1ccc(C(F)(F)F)nc1)C1CC1` (stereo not given) showed an inhibition of 5.34%.
With `CC(C)(C)NC(=O)C(c1ccsc1)N(C(=O)Cc1cccc2ccccc12)c1ccc(OCF)cc1` (stereo not given) the inhibition was 18.2%.
For `CC(C)(C)NC(=O)C(c1cccnc1)N(C(=O)c1ccco1)c1ccc(C(C)(C)C)cc1` (stereo not given), the inhibition was 102% (active).
Work on `CC(=O)Nc1ccc(N(C(=O)Cn2c(C)nc3ccccc32)C(C(=O)NC(C)(C)C)c2ccsc2)cc1` (stereo not given) yielded an inhibition of 2.27%.
In the case of `CC(C)c1ccc(N(C(=O)c2ccc(C#N)cc2)C(C(=O)NC(C)(C)C)c2cccnc2)cc1` (stereo not given), the inhibition is reported as -3.85%.
With `CC(C)(C)NC(=O)C(c1cccnc1)N(C(=O)Cc1cccc2ccccc12)C1CC1` (stereo not given) the inhibition was 2.44%.
In the case of `CC(C)(C)NC(=O)C(c1cccnc1)N(C(=O)c1cccc2c1CCCC2)c1ccc(F)cc1` (stereo not given), the inhibition is reported as 12%.
In the case of `CC(C)(C)NC(=O)C(c1ccsc1)N(C(=O)Cn1cnc2ccccc21)c1ccc(NS(C)(=O)=O)cc1` (stereo not given), the inhibition is reported as 38%.
Compound `CC(C)c1ccc(N(C(=O)c2cccc3c2CCCC3)C(C(=O)NC(C)(C)C)c2cccnc2)cc1` (stereo not given) has an inhibition of -5.03%.
With `Cc1nc2ccccc2n1CC(=O)N(c1ccc(NC(=O)C(C)C)cc1)C(C(=O)NC(C)(C)C)c1ccsc1` (stereo not given) the inhibition was 0.26%.
`CC(C)(C)NC(=O)C(c1cccnc1)N(C(=O)c1ccc(C#N)cc1)c1ccc(C(C)(C)C)cc1` (stereo not given) gave an inhibition of -0.02%.
`CC(C)(C)NC(=O)C(c1ccsc1)N(C(=O)c1ccco1)c1ccc(C(C)(C)C)cc1` (stereo not given) showed an inhibition of 19.5%.
